In all, about 16,000 compounds went through this assay and about 5,700 (36%) were called active. Not shown: some 24% with an inconclusive outcome. This is one part of the list. A number with no mark means an inactive call. Calls follow the shape of the dose curve; as a rule, active = well fitted curve in the direction sought with a large enough effect; inconclusive = small, poorly fitted or top-dose-only effect, or effect the other way; inactive = no such curve, though single readings can be large or run the other way.
% is scaled to controls: 0 for no effect and ±100 for the full control effect.

Cytochrome P450 1A2 (Homo sapiens), sequence (P05177 whole entry, looked up): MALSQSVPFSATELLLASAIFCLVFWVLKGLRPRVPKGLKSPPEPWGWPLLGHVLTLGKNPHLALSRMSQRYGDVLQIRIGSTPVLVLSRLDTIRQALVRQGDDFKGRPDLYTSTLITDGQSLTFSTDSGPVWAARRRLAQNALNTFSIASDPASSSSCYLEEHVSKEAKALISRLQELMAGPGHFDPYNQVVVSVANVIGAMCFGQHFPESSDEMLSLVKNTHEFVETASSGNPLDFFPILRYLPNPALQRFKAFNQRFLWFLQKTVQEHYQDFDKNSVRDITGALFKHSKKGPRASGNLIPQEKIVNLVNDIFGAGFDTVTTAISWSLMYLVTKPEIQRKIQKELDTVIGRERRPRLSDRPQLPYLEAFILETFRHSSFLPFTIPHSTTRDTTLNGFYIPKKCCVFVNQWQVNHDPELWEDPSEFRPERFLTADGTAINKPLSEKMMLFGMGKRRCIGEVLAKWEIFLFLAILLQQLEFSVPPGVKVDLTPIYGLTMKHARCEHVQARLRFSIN

The test concerns the target Cytochrome P450 1A2 (Homo sapiens) (UniProt P05177). Description: Cytochrome panel assay with activity outcomes. Particulars: recombinant CYP, pro-luciferin dealkylation, luminescence, p450-cyp1a2; series mostly up to 57.1 µM; activity, negative = inhibition: at the top concentration. Here is the method:
The P450 gene superfamily is involved in the metabolism and clearance of xenobiotics. This assay used various human CYP P450 isozymes to measure the dealkylation of various pro-luciferin substrates to luciferin. The luciferin is then measured by luminescence after the addition of a luciferase detection reagent. Pro-luciferin substrate concentration in the assay was equal to its KM for its CYP P450 isozyme. Inhibitors and some substrates limit the production of luciferin, and decrease measured luminescence.
NCGC Assay Protocol Summary:
1, Reagent, 2 uL, Isozyme and Pro-Luciferin
2, Library compounds, 23 nl, 40 uM to 0.24 nM dilution series
3, Controls, 23 nl, Isozyme specific inhibitor
4, Reagent, 2 uL, NADPH regeneration solution
5, Incubation time, 60 min, Isozyme specific temperature
6, Reagent, 4ul, Detection reagent
7, Incubation time, 20 min, Isozyme specific temperature
8, Detection, 1 sec, ViewLux luminescent read
The luciferase-based P450-GloTM Screening Systems were obtained from Promega (Madison, WI) for CYP 1A2 (V9770), CYP 2C9 (V9790), CYP2 C19 (V9880), CYP 2D6 (V9890), and CYP 3A4 Luciferin-PPXE (V9910) and were adapted for 1,536-well microplates and an automated protocol. The control compounds furafylline for 1A2 (F124), sulfaphenazole for CYP 2C9 (S0758), ketoconazole for CYP 2C19 (K1003), quinidine for 2D6 (Q3625), and ketoconazole for 3A4 (K1003) were purchased from Sigma Aldrich (St. Louis, MO). Recombinant P450 enzymes were obtained from baculovirus constructs expressed in insect cells (BD/Gentest).
Medium-binding white solid Kalypsys plates used. Mixtures kept on ice. 1A2: 10 nM 1A2, 100 uM Luc-ME, 100 mM KPO4; 2C9: 10 nM 2C9, 100 uM Luc-H, 25 mM KPO4; 2C19: 5 nM 2C19, 10 uM Luc-H EGE, 50 mM KPO4; 2D6: 5 nM 2D6, 30 uM Luc-ME EGE, 100 mM KPO4; 3A4: 10 nM, 25 uM Luc-PPXE. All amounts are reflected in their final concentration, working concentration is 2x.
NADPH regeneration solution: 1.3 mM NADP+, 3.3 mM glucose-6-phosphate, 3.3 mM MgCl2, 0.4 U/mL glucose-6-phosphate dehydrogenase for all isozymes, 200 mM KPO4 for 3A4. Mixture prepared at RT but kept on ice during automated run.
RT incubation in auxilliary plate hotel for 1A2, 2D6, and 3A4; 37C for 2C9 and 2C19.
Keywords: P450, CYP1A2, CYP2C19, CYP2C9, CYP2D6, CYP3A4, Luciferase, MLSMR, MLSCN, NIH Roadmap, qHTS, NCGC
Take `Cc1ccc(S(=O)(=O)N[C@H]2COC(=O)[C@H](C)COC(=O)[C@H](C)NC(=O)C/C=C\[C@H]2C)cc1`: the activity, negative = inhibition is 4.67% [at 11.4 µM].
On the same count and under the same terms, the result for `C=CCn1c(SCC(=O)Nc2ncc(Cc3ccc(Br)cc3)s2)nnc1-c1ccncc1` reads -21.6%; that for `CCCC[C@@H]1C[C@H]1C(NC(=O)c1ccc(-c2ccccc2)cc1)c1ccc(-c2ccccc2)cc1` (some centres undefined), 0.142%.
As a reminder, the AC50 is the concentration giving half of the maximal activity seen. In the case of `CC(=O)OCC(=O)[C@@]1(O)CC[C@@H]2[C@H]3CCC4=CC(=O)CC[C@]4(C)[C@]3(F)[C@@H](O)C[C@@]21C`, the activity, negative = inhibition was -5.93% [at 25.6 µM].
For `CC(=O)Nc1ccc(NC2=Nc3ccccc3N3C2=Nc2c(c(C)nn2-c2ccccc2)C3c2ccccc2)cc1` (centres undefined), the “activity, negative = inhibition” value is 4.37%.
On the same count and under the same terms, to `C[C@]12CC[C@H]3c4ccc(O)cc4CC[C@@H]3[C@H]1CC[C@@H]2OC(=O)CCC1CCCC1` belongs -12.2% [at 11.4 µM].
As for `Cc1ccc(S(=O)(=O)CC#CCOC(=O)c2ccc([N+](=O)[O-])cc2)cc1`, the AC50 is 6.31 µM (active).
Same read-out and setting: to `c1ccc2nc(C3=NCCN3)cnc2c1` belongs 0.398 µM (active).
Same read-out and setting: to `CC(=O)Nc1ccc(N2CCCCC2)cc1` belongs 14.1 µM (active); to `CC(Oc1ccc(O)cc1)(P(=O)(O)O)P(=O)(O)O`, “inactive”.
Take `Clc1ccccc1-c1ccc2ncnc(NCCN3CCOCC3)c2c1`: the AC50 was 5.01 µM (active).
Take `Cc1cc2c(nc1C)CCCN2C[C@@H](O)CN1CCN(C)CC1`: the activity, negative = inhibition is -2.48% [at 11.4 µM].
As to `CSc1nc2ccccc2cc1/C=C(\C#N)c1ccc(Cl)cc1Cl`, the AC50 was 1.78 µM (active).
Same read-out and setting: to `CC(C)CN1CC[C@@]2(CCCN(C(=O)c3cnccn3)C2)C1` belongs “inactive”.
Take `Cc1cccc(CNc2ncnc3ccc(-c4ccc(C(=O)N(C)C)cc4)cc23)c1`: the AC50 is 15.8 µM (active).
`Cc1ccc(C)c(-n2c(Cc3cc(=O)[nH]c(=O)[nH]3)nnc2SCC(=O)NCC2CCCO2)c1` (centres undefined): the “activity, negative = inhibition” value was -2.07%.
As for `CCc1cc2c(=O)n(-c3ccccc3)c(=S)[nH]c2s1`, the “activity, negative = inhibition” value was -27.5%.
For `Cc1cc(CN2CCCCC2)c(O)c(CN2CCCCC2)c1`, the activity, negative = inhibition was -18.8% [at 2.29 µM].
For the compound `O=C1C(Cl)=C(Nc2ccc(S(=O)(=O)Nc3ccccn3)cc2)C(=O)c2ccccc21`, the AC50 was 3.16 µM (active).
On the same count and under the same terms, the result for `O=C(Nc1ccc(Cl)cc1)c1cnc(-c2ccccc2)nc1-c1ccccc1` reads 0.708 µM (active).
For the compound `Cc1cc(-c2cc(C)c(O)c(C(C)(C)C)c2)cc(C(C)(C)C)c1O`, the half-maximal activity concentration (AC50) was 0.631 µM (active).
Take `CCc1cc2c(nc1CC)CCN(CC/C(C)=N/OC[C@@H](O)COCc1ccco1)C2`: the activity, negative = inhibition is -8.65% [at 11.4 µM].
Same read-out and setting: the result for `Cn1c(SCC(=O)NC2CC2)nnc1-c1cccc(NC(=O)c2ccccc2F)c1` reads 17.5%; that for `Cc1cc(C)nc(SCCc2cccc[n+]2C)n1`, -18.6% [at 2.29 µM].

The values are drawn from PubChem BioAssay AID1851 (National Center for Advancing Translational Sciences (NCATS), 2009).
